The test can be described thus: TOR pathway CIT2 reporter hit retest – S. cerevisiae, GFP fusion, cherry picks, mother/daughter gates, confirmation (AID 2274). The settings on record: S. cerevisiae CIT2-GFP strain, flow cytometry, 3 h; measured here: mother cell gate; at 10 µM; stronger effect = higher value. Background: Flow cytometry measures light scatter and fluorescence of single cells or particles in a stream.
`Cc1cccn2c(=O)c(/C=C(\C#N)C(N)=O)c(N3CCN(Cc4ccc5c(c4)OCO5)CC3)nc12` came in with a GFP response, % of DMSO of 112%. For `O=S(=O)(CCN(CCS(=O)(=O)C(F)(F)F)CC1CCCO1)C(F)(F)F` (stereo not given) the value was 96.8%; for `COc1cc(NC(=O)C(C)C)ccc1NC(=O)c1cc2ccccc2o1`, 104%. For `COc1cc(/C=C2/N=C(c3ccccc3)OC2=O)c(F)cc1OCc1ccccc1` the value was 106%; for `Cc1cccc(C)c1OCCOC(=O)c1n[nH]c2ccccc12`, 93.3%.

`Cc1ccc(/C=N\NC(=O)c2cc(OCC(F)(F)F)ccc2OCC(F)(F)F)cc1` gave a GFP response, % of DMSO of 106%. Under `CCOCCCNC(=O)/C(C#N)=C/c1ccc([N+](=O)[O-])o1` stands 110%; under `O=c1[nH]c(CN2CCCCC2)nc2c1C1(CCCCC1)Cc1ccccc1-2`, 98.7%; under `CSC1=NC(=O)/C(=C/c2ccc(SC)cc2)S1`, 70.3%. With `COC(=O)Nc1c(-c2ccccc2)nc2ccccn12`, the GFP response, % of DMSO was found to be 101%. For `CCCc1[nH]nc2c1C(c1ccc(O)c(OC)c1)C(C#N)=C(N)O2` (stereo not given) the value was 103%; for `CCc1ccc2c(c1)/C(=C/C(=O)c1cccs1)C(=O)N2`, 84.8%; for `CCN(C(=O)c1ccccc1Cl)c1ccccc1`, 100%. Under `COCCNc1c(-c2ccc(O)cc2)nc2ccc(Cl)cn12` stands 97.3%; under `CC(C)(C)c1ccc(C(=O)N/N=C/c2cccc(Cl)c2)cc1`, 92.6%. `O=C(COC(=O)C1CCN(c2ccc(C(F)(F)F)cn2)CC1)Nc1cccc(F)c1` had a GFP response, % of DMSO of 102%. For `COc1ccc(Cc2nnc(NC(=O)c3ccccc3F)s2)cc1` the value was 97.7%.

As for `COC(=O)c1cccc(-n2c(CCC(=O)O)ccc2-c2cccs2)c1`, the GFP response, % of DMSO was 97.7%. Under `CC(=O)Oc1ccc(/C=c2\sc3ncnn3c2=O)cc1` stands 96%; under `CCNC(=O)c1c(O)c2cccc3c2n(c1=O)CC3`, 98.1%; under `Cc1ccc(C(=O)NNC(=S)NC(=O)c2ccco2)cc1`, 102%. For `CCOC(=O)c1sc(NC(=O)CN2C(=O)c3cccc4cccc(c34)C2=O)nc1C` the value was 97.3%; for `Cc1ccc(NC(=O)c2ccccc2O)cc1`, 99.1%. Regarding `O=C(NCCN1CCOCC1)c1ccc(CS(=O)(=O)Cc2ccccc2F)o1`, the GFP response, % of DMSO is 110%. Under `Cc1ccc(-n2nnnc2C(Cl)(Cl)c2nnnn2-c2ccc(C)cc2)cc1` stands 100%. For `COc1ccc(CC(=O)Oc2ccccc2C)cc1` the value was 95.6%. For `Cc1ccc(S(=O)(=O)N(Cc2ccccc2)Cc2ccco2)cc1` the value was 104%; for `Cc1cc(NC(=O)c2cccnc2Cl)ccc1NC(=O)c1cc2ccccc2o1`, 103%. `Cc1ccc(NC(=O)CCCSc2nc3ccccc3[nH]2)cc1`: the GFP response, % of DMSO amounted to 114%. For `Cc1ccc(C(=O)Sc2cccccc2=O)cc1` the value was 84.8%. Under `COc1ccccc1-c1noc(CCC(=O)Nc2cccc(C(F)(F)F)c2)n1` stands 94.4%; under `Nc1cccnc1S(=O)(=O)c1ccccc1`, 97.7%. For `O=C(O)CCc1ccc(-c2ccccc2)o1` the value was 92.6%; for `Nc1nc(SCC(=O)Nc2cc(C(F)(F)F)ccc2N2CCOCC2)n[nH]1`, 98.5%; for `Cc1ncc2c(n1)-c1cc(F)ccc1SC2`, 109%. On to `Cc1ccc2c(c1)c(/C=C/c1cc[n+](C)cc1)c(C)n2C`, for which the GFP response, % of DMSO worked out at 177%. Regarding `COc1ccc(CCNC2=C(Cl)C(=O)N(CCc3ccc(OC)c(OC)c3)C2=O)cc1OC`, the GFP response, % of DMSO is 93.3%. Under `Cc1cccc(NC(=S)NCC23C=CC(O2)C2C(=O)N(c4ccc(Cl)cc4)C(=O)C23)c1` (stereo not given) stands 103%; under `O=C(CSc1nnc(-c2ccccn2)n1Cc1ccccc1)N1CCOCC1`, 105%. Under `COc1ccc(-c2nc(-c3ccccc3OC)no2)cc1OC` stands 93.2%.

(Values after PubChem BioAssay.)
